Source: PubChem BioAssay (NCI)
About 79,000 compounds went through this panel and 15% of them were active in at least one assay; those are over-represented in the sample as a whole. Unmarked numbers belong to inactive results. Activity calls are given as the source filed them. Cut-off read from the data, not from the text of the source: active = growth inhibition above about 70%; inactive = the rest.

Legend:
[1] = NCI Yeast Anticancer Drug Screen. Data for the wt2 strain (AID 169);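 note: 0% = growth of vehicle-treated yeast cultures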; conditions: S. cerevisiae wt2 strain growth inhibition, hits give high values
How it was run: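 Steps: yeast strain treated with compound; growth recorded; inhibition calculated relative to cultures given vehicle alone.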

[2] = NCI Yeast Anticancer Drug Screen. Data for the mlh1 strain (AID 171);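 note: 0% = growth of vehicle-treated control cultures of the same strain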; conditions: S. cerevisiae mlh1 strain growth inhibition, hits give high values
How it was run: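 Yeast screen: mutant strain plus compound, growth scored against vehicle control wells.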

[3] = NCI Yeast Anticancer Drug Screen. Data for the sgs1 strain (AID 173);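 note: 0% = growth of vehicle-only control cultures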; conditions: S. cerevisiae sgs1 mutant, hits give high values
How it was run: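 Inhibition of yeast growth served as the measure. The mutant strain was treated with each compound, and growth was normalised to cultures receiving vehicle alone.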

[4] = NCI Yeast Anticancer Drug Screen. Data for the mlh1 rad18 strain (AID 175); conditions: S. cerevisiae mlh1 rad18 strain growth inhibition, hits give high values
How it was run: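 Compound-treated yeast growth, normalised to vehicle controls. Strain bears defined DNA repair mutations.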

[5] = NCI Yeast Anticancer Drug Screen. Data for the rad18 strain (AID 177); conditions: S. cerevisiae rad18 mutant growth inhibition, hits give high values
How it was run: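 Inhibition values reflect reduced yeast growth compared with vehicle-treated controls, using a strain engineered with a DNA damage repair defect.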

[6] = NCI Yeast Anticancer Drug Screen. Data for the rad52 strain (AID 147);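 note: 0% = growth of vehicle-treated control cultures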; conditions: S. cerevisiae rad52 mutant growth inhibition, hits give high values
How it was run: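 Genetically altered yeast (DNA damage repair defect) treated with compound; inhibition calculated relative to vehicle.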

[7] = NCI Yeast Anticancer Drug Screen. Data for the wt1 strain (AID 149);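 note: 0% = growth of vehicle-treated wt1 cultures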; conditions: S. cerevisiae wt1 strain (SPY 50644) growth inhibition, hits give high values
How it was run: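 Compounds are added to wt1 yeast cultures. Growth is then measured. Inhibition is expressed relative to vehicle-treated controls.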

[8] = NCI Yeast Anticancer Drug Screen. Data for the rad50EPP+ strain (AID 151);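 note: 0% = growth of vehicle-treated control cultures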; conditions: S. cerevisiae rad50 mutant strain, hits give high values
How it was run: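 Strain rad50EPP+; compound exposure; % growth inhibition vs vehicle.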

[9] = NCI Yeast Anticancer Drug Screen. Data for the mgt1 strain (AID 153); conditions: S. cerevisiae mgt1 mutant growth inhibition, hits give high values
How it was run: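 Read-out: yeast growth inhibition vs vehicle control. Strain mgt1, drawn from a panel altered in DNA damage repair or cell cycle control.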

[10] = NCI Yeast Anticancer Drug Screen. Data for the rad50 strain (AID 155);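 note: 0% = growth of vehicle-only cultures of the same strain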; conditions: S. cerevisiae rad50 strain growth inhibition, hits give high values
How it was run: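 Inhibition values express reduced yeast growth in compound-treated cultures relative to vehicle-treated controls.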

[11] = NCI Yeast Anticancer Drug Screen. Data for the mec2-1 strain (AID 157); conditions: S. cerevisiae mec2-1 strain, hits give high values
How it was run: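 Cells of the genetically defined mec2-1 yeast strain are incubated with test compound. Inhibition of growth is calculated against vehicle-treated controls.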

[12] = NCI Yeast Anticancer Drug Screen. Data for the rad14 strain (AID 159);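 note: 0% = growth of vehicle-treated control cultures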; conditions: S. cerevisiae rad14 strain growth inhibition, hits give high values
How it was run: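 A mutant yeast strain defective in DNA damage repair is treated with compound; inhibition of its growth is scored against untreated, vehicle-exposed cultures.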

[13] = NCI Yeast Anticancer Drug Screen. Data for the sgs1 mgt1 strain (AID 161);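 note: 0% = growth of cultures given vehicle only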; conditions: S. cerevisiae sgs1 mgt1 strain, hits give high values
How it was run: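 Inhibition of yeast growth, normalised to vehicle-treated controls, is reported for a strain bearing genetic alterations in DNA damage repair.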

[14] = NCI Yeast Anticancer Drug Screen. Data for the CLN2oe strain (AID 163);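 note: 0% = growth of vehicle-only control cultures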; conditions: S. cerevisiae CLN2oe strain, hits give high values
How it was run: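 Strain altered in cell-cycle control, incubated with compound; growth compared to solvent-treated controls.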

[15] = NCI Yeast Anticancer Drug Screen. Data for the cln2 rad14 strain (AID 165);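 note: 0% = growth equal to vehicle treated cultures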; conditions: S. cerevisiae cln2 rad14 strain, hits give high values
How it was run: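 The screen exposed genetically defined yeast (cln2 rad14) to test compounds and scored growth inhibition relative to vehicle-treated controls.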

[16] = NCI Yeast Anticancer Drug Screen. Data for the bub3 strain (AID 167); conditions: S. cerevisiae bub3 mutant strain, hits give high values
How it was run: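 Steps: expose the mutant yeast strain to compound; grow alongside vehicle-treated cultures; measure growth; express inhibition against the vehicle cultures.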

[17] = at 5.0 µM (retest, dose inferred, filed as 0.5)
[18] = at 50.0 µM (retest, dose inferred, filed as 5.0)

Compound: O=C(CCCN1CCC(O)(c2ccc(Cl)cc2)CC1)c1ccc(F)cc1
- growth inhibition ([1]; at 1.2 µM): 0%
- growth inhibition ([1]; at 3.7 µM): 21%
- growth inhibition ([1]; at 11.0 µM): 18%
- growth inhibition ([1]; at 33.0 µM): 24%
- growth inhibition ([1]; at 100.0 µM): 24%
- growth inhibition ([2]; at 1.2 µM): 11%
- growth inhibition ([2]; at 3.7 µM): 16%
- growth inhibition ([2]; at 11.0 µM): 27%
- growth inhibition ([2]; at 33.0 µM): 34%
- growth inhibition ([2]; at 100.0 µM): 44%
- growth inhibition ([3]; at 1.2 µM): 15%
- growth inhibition ([3]; at 3.7 µM): 23%
- growth inhibition ([3]; at 11.0 µM): 46%
- growth inhibition ([3]; at 33.0 µM): 43%
- growth inhibition ([3]; at 100.0 µM): 52%
- growth inhibition [4, 17]: 35%
- growth inhibition [4, 18]: 99% (active)
- growth inhibition ([4]; at 50.0 µM): 66%
- growth inhibition ([5]; at 1.2 µM): 37%
- growth inhibition ([5]; at 3.7 µM): 37%
- growth inhibition ([5]; at 11.0 µM): 44%
- growth inhibition ([5]; at 33.0 µM): 58%
- growth inhibition ([5]; at 100.0 µM): 64%

Compound: CC(C)C1=CCC2C(=C1)CCC1C(C)(C(=O)O)CCCC21C (stereo unspecified) (tested in a mixture with another compound)
- growth inhibition ([6]; at 1.2 µM): 0%
- growth inhibition ([6]; at 3.7 µM): 9%
- growth inhibition ([6]; at 11.0 µM): 12%
- growth inhibition ([6]; at 33.0 µM): 41%
- growth inhibition ([6]; at 100.0 µM): 94% (active)
- growth inhibition ([7]; at 1.2 µM): 11%
- growth inhibition ([7]; at 3.7 µM): 15%
- growth inhibition ([7]; at 11.0 µM): 12%
- growth inhibition ([7]; at 33.0 µM): 41%
- growth inhibition ([7]; at 100.0 µM): 97% (active)
- growth inhibition ([8]; at 1.2 µM): 30%
- growth inhibition ([8]; at 3.7 µM): 33%
- growth inhibition ([8]; at 11.0 µM): 37%
- growth inhibition ([8]; at 33.0 µM): 42%
- growth inhibition ([8]; at 100.0 µM): 47%
- growth inhibition ([9]; at 1.2 µM): 0%
- growth inhibition ([9]; at 3.7 µM): 10%
- growth inhibition ([9]; at 11.0 µM): 6%
- growth inhibition ([9]; at 33.0 µM): 15%
- growth inhibition ([9]; at 100.0 µM): 94% (active)
- growth inhibition ([10]; at 1.2 µM): 11%
- growth inhibition ([10]; at 3.7 µM): 12%
- growth inhibition [10, 17]: 30%
- growth inhibition ([10]; at 11.0 µM): 16%
- growth inhibition ([10]; at 33.0 µM): 41%
- growth inhibition [10, 18]: 98% (active)
- growth inhibition ([10]; at 50.0 µM): 83.5% (active)
- growth inhibition ([10]; at 100.0 µM): 92% (active)
- growth inhibition ([11]; at 1.2 µM): 18%
- growth inhibition ([11]; at 3.7 µM): 13%
- growth inhibition [11, 17]: 29%
- growth inhibition ([11]; at 11.0 µM): 15%
- growth inhibition ([11]; at 33.0 µM): 54%
- growth inhibition [11, 18]: 99% (active)
- growth inhibition ([11]; at 50.0 µM): 85.2% (active)
- growth inhibition ([11]; at 100.0 µM): 94% (active)
- growth inhibition ([12]; at 1.2 µM): 13%
- growth inhibition ([12]; at 3.7 µM): 22%
- growth inhibition ([12]; at 11.0 µM): 19%
- growth inhibition ([12]; at 33.0 µM): 34%
- growth inhibition ([12]; at 100.0 µM): 97% (active)
- growth inhibition [13, 17]: 31%
- growth inhibition [13, 18]: 96% (active)
- growth inhibition ([13]; at 50.0 µM): 84.5% (active)
- growth inhibition ([14]; at 1.2 µM): -2%
- growth inhibition ([14]; at 3.7 µM): 6%
- growth inhibition ([14]; at 11.0 µM): -16%
- growth inhibition ([14]; at 33.0 µM): 40%
- growth inhibition ([14]; at 100.0 µM): 96% (active)
- growth inhibition [15, 17]: 9%
- growth inhibition [15, 18]: 98% (active)
- growth inhibition ([15]; at 50.0 µM): 89.8% (active)
- growth inhibition ([16]; at 1.2 µM): 8%
- growth inhibition ([16]; at 3.7 µM): 11%
- growth inhibition [16, 17]: 29%
- growth inhibition ([16]; at 11.0 µM): 0%
- growth inhibition ([16]; at 33.0 µM): 17%
- growth inhibition [16, 18]: 97% (active)
- growth inhibition ([16]; at 50.0 µM): 85.5% (active)
- growth inhibition ([16]; at 100.0 µM): 95% (active)
- growth inhibition ([1]; at 1.2 µM): -60%
- growth inhibition ([1]; at 3.7 µM): -40%
- growth inhibition ([1]; at 11.0 µM): -56%
- growth inhibition ([1]; at 33.0 µM): 63%
- growth inhibition ([1]; at 100.0 µM): 93% (active)
- growth inhibition ([2]; at 1.2 µM): 12%
- growth inhibition ([2]; at 3.7 µM): 11%
- growth inhibition ([2]; at 11.0 µM): 6%
- growth inhibition ([2]; at 33.0 µM): 43%
- growth inhibition ([2]; at 100.0 µM): 96% (active)
- growth inhibition ([3]; at 1.2 µM): 18%
- growth inhibition ([3]; at 3.7 µM): 24%
- growth inhibition ([3]; at 11.0 µM): 23%
- growth inhibition ([3]; at 33.0 µM): 43%
- growth inhibition ([3]; at 100.0 µM): 96% (active)
- growth inhibition [4, 17]: 40%
- growth inhibition [4, 18]: 98% (active)
- growth inhibition ([4]; at 50.0 µM): 76.5% (active)
- growth inhibition ([5]; at 1.2 µM): -5%
- growth inhibition ([5]; at 3.7 µM): -9%
- growth inhibition ([5]; at 11.0 µM): -20%
- growth inhibition ([5]; at 33.0 µM): 15%
- growth inhibition ([5]; at 100.0 µM): 88% (active)
